# This is part of a sample that, as a whole, favours compounds with a hit. Of some 83,000 tested, about 20% had one in any assay.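 Testing used 96-well plates and a 48-hour single-concentration exposure. Example: -40 means 40% of the starting cells died.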 A number with no mark means an inactive call. Active and inactive are the calls of the source. How the source made its calls: active means growth percent below 10; inactive means the rest.
# Test system: M14 melanoma
# Experiment: NCI-60 one-dose screen, 48 h (100 = growth as untreated, 0 = no growth, -100 = all killed)
# Conditions: 10 µM unless noted
row,Compound,growth
1,CCOc1ccccc1/C=N\Nc1ccc(S(=O)(=O)c2ccc(N/N=C/c3ccccc3OCC)cc2)cc1,96.9%
2,Nc1ccc(Cl)c([N+](=O)[O-])c1,95.7%
3,Oc1ccc(N=Nc2nccs2)c(O)c1,68%
4,O=C(N[C@@H]1CCCc2ccccc21)[C@H](CCC(=O)N1CCN(C2CCCCC2)CC1)N1C(=O)[C@@H](N2C(=O)OC[C@@H]2c2ccccc2)[C@H]1/C=C/c1ccccc1,14.2%
5,Cc1ccc(NC(=S)/N=c2/n(-c3ccccc3)nc3n2CCN3C2=NCCN2)cc1,82.8%
6,CCCCC1COc2cccc3c2N1C=C/C3=C\C(=O)n1ccc2ccccc21 (stereo not drawn),56%
7,COc1cc(C)cc2oc3oc(=O)c(-c4nc5ccccc5s4)cc3c(=O)c12,99%
8,O=C(Nc1ccccc1)Nc1ccc(C(=O)/C=C/c2ccc(N3CCCC3)cc2)cc1,101%
9,COc1cc(C)cc2oc3oc(=N)c(C(=O)c4ccccc4)cc3c(=O)c12,99.7%
10,CC[C@]12C=CCN3CC[C@@]4(c5ccc(OC)cc5N(C)[C@H]4[C@@](O)(C(=O)OC)[C@@H]1OC(=O)CCC(=O)N[C@H](Cc1c[nH]c4ccccc14)C(=O)OC)[C@@H]32,-32.8% [100 µM] (active)
11,CC(=O)OC[C@]12CC[C@@H]([C@@H](C)C(N)=O)[C@@H]1[C@H]1CC[C@@H]3[C@@]4(C)CC[C@H](OC(C)=O)C(C)(C)[C@@H]4CC[C@@]3(C)[C@]1(C)CC2,-44.3% [100 µM] (active)
12,O=c1c2c3c(sc2n2cnnc2n1Cc1ccccc1)CCCC3,164%
13,COc1cc2c(c(OC)c1)C1c3cc(OC)ccc3NC(=O)N1CC2 (stereo not drawn),59.4%
14,O=c1cc(-c2ccccc2)oc2cc(OCc3cn(Cc4ccc(F)cc4)nn3)cc(O)c12,65.9% [100 µM]
15,CCN(CC)c1ccc2cc(NC(=O)OCCNC(=O)CCNC(=O)[C@H](CC(C)C)NC(=O)C(C)(C)NC(=O)C(C)(C)NC(=O)[C@H](CC(C)C)NC(=O)CCNC(=O)C(C)(C)NC(=O)[C@H](CC(C)C)NC(=O)CCNC(=O)[C@@](C)(CC)NC(=O)[C@H](C)NC(=O)CCNC(=O)C(C)(C)NC(=O)[C@H](C)NC(=O)[C@@H]3CCCN3C(=O)[C@@](C)(CC)NC(=O)[C@H](Cc3ccccc3)NC(=O)C3CCCN3C(=O)C(C)(C)NC(=O)C3CCCN3C(=O)C(C)(C)NC(C)=O)c(=O)oc2c1 (stereo partly drawn),-79.4% (active)
16,CCCCCCCCCCCCCC[n+]1cccc(C(N)=O)c1,-38.8% (active)
17,CCOC(CNC(=O)c1cccc([N+](=O)[O-])c1)OCC,98.7%
18,COc1ccc(/C=C/C=C\C(=O)c2ccc(-n3ccnc3)cc2)cc1,21.3%
19,CCNc1cc2c(cc1Br)-c1ccccc1C2=O,107%

row,Compound,growth
1,C[n+]1c(-c2ccccc2)c2cc(N)ccc2c2ccccc21,74.3%
2,C/C=C/C1OC23CCCCC2C(C#N)(C(=N)O3)C1(C#N)C#N (stereo not drawn),92.8%
3,Fc1cc2[nH]ncc2c2c3c(c(-c4cn[nH]c4)nc12)CCCC3,1.03% (active)
4,CCOC(=O)c1nn(C2CCCCO2)c2ccc(NC(=O)CN3CCCC3)cc12 (stereo not drawn),98.2%
5,Nc1nnc(CSc2nnc3n(Cc4ccccc4)c(=O)c4c5c(sc4n23)CCCC5)s1,104%
6,O=S(=O)(NCc1ccccc1)c1ncnc2nc[nH]c12,108%
7,c1cc2ccc1CNCCN1CCNCc3ccc(cc3)Oc3ccc(cc3)CNCCN(CCNCc3ccc(cc3)O2)CCNCc2ccc(cc2)Oc2ccc(cc2)CNCC1,94.8%
8,CS(=O)(=O)c1cccnn1,103%
9,N=C(N)c1ccc(-c2ccc(-c3ccc(-c4cccs4)s3)s2)cc1F,99.4%
10,CCCSc1nc(N)nc2nc[nH]c12,96%
11,C[C@H]1[C@H](C)CC[C@]2(C(=O)O)CC[C@]3(C)C(=CC[C@@H]4[C@@]5(C)C/C(=C/c6cccnc6)[C@H](O)C(C)(C)[C@@H]5CC[C@]43C)[C@H]12,1.69% [100 µM] (active)
12,O=C1CC(c2ccccc2)Cc2nc3ccc(Br)cc3cc21 (stereo not drawn),10.2%
13,C1=C[C@H]2O[C@@H]1c1ccc3[nH]ccc3c12,86.3%
14,CCN(CC)c1ccc(/C=C/c2ccc3cc(C)ccc3[n+]2CC)cc1,2.07% (active)
15,O=C(Nc1cc(F)cc2cccnc12)c1cnc(N2CCNCC2)cn1,86.1%
16,C=CCCC1(C)NC(=O)NC1=O (stereo not drawn),98.1%
17,CC(=O)Nc1ccc2nc3ccc(NC(C)=O)cc3[n+](-c3ccccc3)c2c1,107%
18,CCCCCN(CCCCC)CCCCCCCCN1CCCc2ccccc21,89.8%
19,O=C(O)c1cccc(CN2CCN(c3cc4c(cc3F)c(=O)c(C(=O)O)cn4C3CC3)CC2)c1O,101%

# Source: PubChem BioAssay (NCI)
